# Data as given in PubChem BioAssay (NCI).
# About 83,000 compounds went through this panel and 20% of them were active in at least one assay; those are over-represented in the sample as a whole.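 Each cell line was grown in a 96-well plate and treated with one concentration of compound for 48 hours. Values below 10 were considered active.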 Values without a mark were called inactive. The source made the active and inactive calls.
# How the values were obtained:
# Experiment in all cases: NCI-60 one-dose screen, 48 h (100 = growth as untreated, 0 = no growth, -100 = all killed)
# [1] = system: NCI-H23 lung; settings: 10 µM unless noted
# [2] = system: NCI-H226 lung; settings: 10 µM unless noted
# [3] = system: DU-145 prostate; settings: 10 µM unless noted
# [4] = system: MDA-MB-231 breast; settings: 10 µM unless noted
# [5] = system: SF-268 CNS; settings: 10 µM unless noted
# [6] = system: M14 melanoma; settings: 10 µM unless noted
# [7] = system: HCT-15 colon; settings: 10 µM
# [8] = system: HT29 colon; settings: 10 µM unless noted
# [9] = system: PC-3 prostate; settings: 10 µM unless noted
# [10] = system: UACC-62 melanoma; settings: 10 µM unless noted
# [11] = system: LOX IMVI melanoma; settings: 10 µM unless noted
# [12] = system: SK-MEL-28 melanoma; settings: 10 µM unless noted
# [13] = system: OVCAR-8 ovarian; settings: 10 µM unless noted
# [14] = system: OVCAR-5 ovarian; settings: 10 µM unless noted
# [15] = system: SK-OV-3 ovarian; settings: 10 µM unless noted
# [16] = system: OVCAR-3 ovarian; settings: 10 µM unless noted
# [17] = system: NCI/ADR-RES ovarian; settings: 10 µM unless noted
# [18] = system: SW-620 colon; settings: 10 µM unless noted
# [19] = system: MCF7 breast; settings: 10 µM unless noted
# [20] = system: KM12 colon; settings: 10 µM unless noted
SMILES,growth [1],growth [2],growth [3],growth [4],growth [5],growth [6],growth [7],growth [8],growth [9],growth [10],growth [11],growth [12],growth [13],growth [14],growth [15],growth [16],growth [17],growth [18],growth [19],growth [20]
CC(=O)N(C)C1=Nc2ccc(Cl)cc2C(c2ccccc2)=[N+]([O-])C1,101%,105%,115%,109%,105%,114%,108%,104%,91%,93.7%,95.4%,124%,102%,102%,102%,117%,111%,107%,104%,107%
C=CCc1ccc(OC(=O)Cc2ccccc2)c(OC)c1,93.8%,95%,111%,106%,107%,106%,103%,115%,100%,114%,93.6%,106%,109%,110%,94.2%,110%,105%,106%,96%,110%
Cc1cc(NC(=O)CCc2ccc(N3C(N)=NC(N)=NC3(C)C)cc2)ccc1S(=O)(=O)F,26.2%,37.4%,45.8%,76.8%,32.2%,48.2%,60.1%,24.7%,-23.4% (active),22.6%,18.1%,53.9%,40.9%,17.9%,67.3%,71.5%,19.2%,23.1%,14.9%,18.8%
CC(C)(C)N(Cc1ccccc1)N=O,102%,91.7%,107%,91.9%,108%,103%,103%,104%,98.7%,103%,93.7%,106%,95.7%,98.4%,96.2%,118%,113%,101%,97.7%,104%
CN(C)P1(N(C)C)=NP(N(C)C)(N(C)C)=NP(N(C)C)(N(C)C)=N1,106%,99.5%,110%,107%,105%,101%,101%,104%,90%,103%,92.7%,107%,96.1%,104%,106%,106%,107%,103%,95.4%,104%
CC(=O)[O][Hg][c]1ccccc1,-84.5% (active),81.9%,-97.9% (active),-54.8% (active),-86.4% (active),-90% (active),-65.5% (active),-47.9% (active),-57.8% (active),-69% (active),-88.2% (active),-88.4% (active),,,-5.18% (active),-93.3% (active),-39.1% (active),-92.9% (active),-75.2% (active),-95.3% (active)
CC1(C)N=C(N)N=C(N)N1c1ccc(CNC(=O)Nc2ccc(S(=O)(=O)F)c(Cl)c2)c(Cl)c1,31.1%,83.8%,31.7%,60.8%,26.5%,29.4%,47.5%,7.61% (active),4.03% (active),23.9%,11.9%,48.6%,25.4%,26.4%,42.9%,48.9%,103%,12.5%,1.42% (active),21.2%
CC1(C)N=C(N)N=C(N)N1c1ccc(CCC(=O)Nc2cccc(S(=O)(=O)F)c2)cc1,63.8%,89%,72.1%,104%,51.6%,69.8%,81.9%,66.2%,24.5%,45.3%,23.5%,103%,85.8%,91.2%,101%,114%,,52.3%,54.6%,75%
CC1(C)N=C(N)N=C(N)N1c1ccc(CCCCc2ccc(S(=O)(=O)F)cc2)c(Cl)c1,29.8%,31.8%,30.6%,34.3%,25.6%,24.3%,29.5%,8.74% (active),7.48% (active),18.3%,8.78% (active),48.4%,16.5%,40.3%,42%,35.3%,103%,17.2%,-0.0775% (active),22.4%
CCOC(=O)/C=C(\C)Nc1ccc(N/C(C)=C/C(=O)OCC)c2c1Oc1ccccc1O2,89.7%,93.2%,110%,79%,107%,107%,100%,112%,103%,92.3%,94.4%,114%,96.7%,106%,107%,92.6%,99.5%,99.4%,93.7%,97.6%
COc1ccccc1N1CCN(CCc2c[nH]c3cc4c(cc23)OCO4)CC1,71.9%,79.3%,103%,79.8%,91.6%,68.9%,68%,44.2%,58.4%,69.2%,60.4%,94.2%,88.4%,60.2%,104%,91.2%,86%,88.6%,78.7%,84%
NCCc1cc(O)c(O)cc1O,100%,99.1%,112%,94.4%,104%,99.6%,97.6%,98.8%,82.3%,,101%,114%,97.8%,,99%,111%,101%,109%,105%,96.8%
Oc1ccc(O)c2c1C1(Cl)C(Cl)=C(Cl)C2(Cl)C1(Cl)Cl,59.3%,59%,63.2%,41.3%,44.7%,32.6%,45.3%,66.4%,42.4%,37.1%,43.1%,67.9%,74%,70.1%,66.9%,40.4%,40.5%,56.9%,38.9%,34.6%
Cc1cccc(N=C2c3cc([N+](=O)[O-])ccc3-c3c2cc([N+](=O)[O-])cc3[N+](=O)[O-])c1,56.5%,80.1%,88%,60.2%,58.7%,69.4%,34.2%,21.3%,16.8%,77.5%,39.3%,97.2%,64.5%,99.4%,119%,50.4%,56.5%,-54.9% (active),21.3%,52.4%
CC1(C)N=C(N)N=C(N)N1c1cccc(C(=O)Nc2cccc(S(=O)(=O)F)c2)c1,107%,99%,114%,113%,112%,102%,,109%,97.1%,99%,99.7%,103%,100%,89.4%,117%,112%,104%,93.5%,95.5%,102%
C[C@]12CC[C@@H]3C4=C(CC[C@H]3[C@@H]1CC[C@@H]2O)CC(=O)CC4,98.3%,94%,116%,103%,99.7%,107%,100%,105%,103%,83.3%,90.2%,107%,101%,-62.7% (active),114%,113%,95.8%,102%,118%,107%
